# Hits are enriched below; roughly 3% of the tested compounds scored in any of these assays.
# PLK1 PBD block: blocks phosphopeptide binding to human PLK1 polo-box domain; P53350; Plk1 PBD binding of FITC phosphopeptide, fluorescence polarization; Potency, µM, for inactives: max response, negative = inhibition, usual class: inhibitors; 360,000 tested, 2.8% active; AID 720504; also: series mostly up to about 57 µM; % is scaled to controls: 0 for no effect and ±100 for the full control effect; nearly all actives have a fitted effect of over 65% in size
# USP1 inh: blocks the human USP1/UAF1 deubiquitinase complex | recombinant USP1/UAF1, Ub-Rhodamine cleavage fluorescence | AID 743255 | Potency, µM (titrated, usually from 57.1 µM), inactives show at the top dose activity change, negative = inhibition, hits mostly inhibitors | 390,000 tested, 0.23% active; also: % is scaled to controls: 0 for no effect and ±100 for the full control effect; nearly all actives have a fitted effect of over 60% in size
#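 USP1/UAF1 complex (1 nM) preincubated 15 min at room temperature with compound, then Ub-Rho substrate (150 nM final) added. Kinetic fluorescence at 480/540 nm over 6 reads at 60 s intervals; 50 mM HEPES pH 7.8, 0.5 mM EDTA, 0.1 mg/ml BSA, 1 mM TCEP, 0.01% Tween-20.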
# GCN5L2 inh: blocks human GCN5L2 histone acetyltransferase | AID 504327 | GCN5L2 HAT assay, ThioGlo1 CoA-SH fluorescence | Potency, µM (doses to about 58.9 µM), for the others: at the top dose activity change, negative = inhibition, most hits filed as inhibitors | 390,000 tested, 0.21% active | Q92830; also: % is scaled to controls: 0 for no effect and ±100 for the full control effect
#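 Free CoA generated was detected with ThioGlo1 (50uM) fluorescence at Ex340nm/Em540nm, read immediately and after 20 min at room temperature. Enzyme, 20 nM in HEPES pH 7.5 buffer, saw compounds 15 min before adding 75uM H3(1-25) peptide and 70uM acetyl-CoA.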
# TSG101-PTAP inh: blocks PTAP/TSG101 interaction to inhibit HIV-1 budding; Q99816; Fluorescence polarization, FITC-PTAP peptide / Tsg101 binding; Potency, µM (doses to about 115 µM), for inactives: top-dose activity change, negative = inhibition, actives largely listed as inhibitors; 340,000 tested, under 10 active; active = well fitted inhibition curve with a large enough effect in the main read-out, with a control signal flat, not every such curve was filed as active; inconclusive = small, poorly fitted or top-dose-only effect, or effect the other way, or a change in a side signal; inactive = no such curve, though single readings can be large or run the other way; also: % of control where 0% means no effect
#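 Compounds were pin-transferred onto Tsg101 binding domain (10 uM final) in HEPES pH 7.5 buffer, then FITC-PTAP peptide was added at 50 nM final. After 20 min at RT, polarization reported peptide displacement across a qHTS concentration series.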
# VDR inh: inhibitors of human vitamin D receptor; P11473; VDR-SRC2-3 peptide fluorescence polarization, 2 h; Potency, µM, without a hit: max response, negative = inhibition, most hits filed as inhibitors; 400,000 tested, 0.93% active; AID 504847; also: % is scaled to controls: 0 for no effect and ±100 for the full control effect
# Target sequence (P11473 whole entry, looked up): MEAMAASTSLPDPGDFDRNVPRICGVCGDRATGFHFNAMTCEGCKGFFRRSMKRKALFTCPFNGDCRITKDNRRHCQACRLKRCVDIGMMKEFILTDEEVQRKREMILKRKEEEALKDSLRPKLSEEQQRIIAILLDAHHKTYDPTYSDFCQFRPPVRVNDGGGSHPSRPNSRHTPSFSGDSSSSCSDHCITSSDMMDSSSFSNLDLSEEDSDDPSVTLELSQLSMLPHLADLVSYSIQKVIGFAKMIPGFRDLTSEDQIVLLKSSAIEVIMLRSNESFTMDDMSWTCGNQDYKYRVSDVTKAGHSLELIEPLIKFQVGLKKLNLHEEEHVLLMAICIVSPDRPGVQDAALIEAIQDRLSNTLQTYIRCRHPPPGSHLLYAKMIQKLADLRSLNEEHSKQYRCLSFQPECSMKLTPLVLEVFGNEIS
#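 VDR–SRC2-3 interaction, FP format. Cmpds 23 nl via pintool, brief spin, 2 h ambient incubation.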
# VDR inh confirm: inhibits human vitamin D receptor, primary hit validation; shares compounds with VDR inh; VDR-coactivator inhibition assay, qHTS confirmation; Potency, µM, most hits filed as inhibitors; 840 tested, 89% active; AID 602199
# VDR FP fluor: confirmation of human VDR-coactivator binding inhibitors, fluorescein label; 840 tested, 48% active; VDR-coactivator binding, fluorescein fluorescence polarization; shares compounds with VDR inh; Potency, µM (doses to about 57.1 µM), for the others: at the top dose activity change, negative = inhibition, usual class: inhibitors; AID 602200
# VDR bla reporter: VDR (human) inhibition, cell-based beta-lactamase validation. shares compounds with VDR inh. VDR beta-lactamase reporter cells, FRET ratio; cells co-treated with VDR agonist LG190178. Potency, µM (top dose mostly 46.1 µM), inactives show at the highest dose activity change, negative = inhibition, hits mostly inhibitors. 840 tested, 23% active; also: % is scaled to controls: 0 for no effect and ±100 for the full control effect
# VDR cytotox: cell toxicity, VDR inhibitor hit counter-screen; shares compounds with VDR inh; cytotoxicity counter-screen, cell viability, qHTS; Potency, µM (series often up to 48.3 µM), for the others: at the highest dose activity change, negative = cytotoxicity, actives largely listed as cytotoxic; 840 tested, 18% active;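 also: plate controls were DMSO for no effect and high-concentration cycloheximide for full effect; nearly all actives have a fitted effect of over 75% in size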
# TbPYK inh: Trypanosoma brucei pyruvate kinase inhibition, cherry-pick confirmation; shares compounds with PLK1 PBD block; recombinant TbPYK, Kinase-Glo ATP luminescence; Potency, µM (doses to about 76.9 µM), for the others: at the highest dose activity change, negative = inhibition, usual class: inhibitors; 890 tested, 67% active; also: % is scaled to controls: 0 for no effect and ±100 for the full control effect; nearly all actives have a fitted effect of over 70% in size
# TbPYK orthogonal: TbPYK inhibition, orthogonal confirmation; shares compounds with PLK1 PBD block; Potency, µM (top dose mostly 76.9 µM), for inactives: at the highest dose activity change, negative = inhibition, usual class: inhibitors; recombinant TbPYK, ADP-Glo luminescence, 60 min; 890 tested, 62% active; also: % is scaled to controls: 0 for no effect and ±100 for the full control effect; nearly all actives have a fitted effect of over 75% in size
# * marks the source's active call; other numbers are inactive results; ? = inconclusive; · = no result shown. Unless noted, calls follow the shape of the dose curve; as a rule, active = well fitted curve in the direction sought with a large enough effect; inconclusive = small, poorly fitted or top-dose-only effect, or another doubt; inactive = no such curve, though single readings can be large; an effect the other way counts as inactive or inconclusive. Potency is read from the fitted curve at half-maximal effect.
SMILES,PLK1 PBD block,USP1 inh,GCN5L2 inh,TSG101-PTAP inh,VDR inh,VDR inh confirm,VDR FP fluor,VDR bla reporter,VDR cytotox,others
CN(CC(=O)Nc1cc(C(F)(F)F)ccc1-n1cncn1)Cc1ccccc1N1CCOCC1,0%,?,·,-7%,-1%,·,·,·,·,
S=C(NCc1ccccc1)NNc1nc2ccccc2[nH]1,17µM*,-13%,?,1%,25µM*,·,·,·,·,TbPYK inh=?;TbPYK orthogonal=18µM*
COCCN(CCOC)C(=O)c1cc2c(=O)n3ccccc3nc2n1C,·,-10%,-16%,·,-6%,·,·,·,·,
COc1ccc(C(=O)/C=C/C(=O)N(CC(=O)NC2CCCCC2)CC2CCCO2)c(O)c1 (stereo unspecified),6.7µM*,-12%,2%,-5%,8.9µM*,6.7*,?,13µM*,15µM*,TbPYK inh=7.1µM*;TbPYK orthogonal=10µM*
CCOC(=O)c1cccc(NC(=O)CCn2c(-c3ccc(F)cc3)cc(C(=O)OCC)c2C)c1,·,?,-4%,·,14%,·,·,·,·,
Cc1ccc(/C=N/NC(=O)CN2CCN(S(=O)(=O)c3ccc(Br)cc3)CC2)s1,-7%,-28%,-2%,0%,-10%,·,·,·,·,
CCN(CC)C(=O)CSC1=C(C#N)C(c2cccs2)C=C(C)N1 (stereo unspecified),?,-7%,-3%,-4%,4%,·,·,·,·,TbPYK inh=14µM*;TbPYK orthogonal=14µM*
CCOC(=O)c1cccc(NC(=O)CCc2nnc3ccc(N4CCCCC4)nn23)c1,-18%,-6%,2%,-6%,-3%,·,·,·,·,
COc1ccccc1N1C(=O)C=C(Sc2nc(C)cc(C)n2)C1=O,3µM*,3%,-10%,-4%,?,2.8*,3.2µM*,21µM*,?,TbPYK inh=2.5µM*;TbPYK orthogonal=3.2µM*
CCOc1ccc(N(CC)S(=O)(=O)N2CCCC(C(=O)Nc3ccc(OC)c(Cl)c3)C2)cc1 (stereo unspecified),·,-23%,-5%,·,20%,·,·,·,·,
COc1ccc(C(=O)c2coc3c2C(=O)C(=O)c2ccccc2-3)cc1,?,?,-15%,-2%,?,6.3*,3.2µM*,?,-6%,
O=C(NCc1ccc2c(c1)OCO2)c1nc(S(=O)(=O)Cc2ccccc2)ncc1Cl,?,-5%,-10%,1%,22µM*,9.5*,?,18µM*,?,
COc1ccccc1NS(=O)(=O)c1cc(NC(=O)C(C)(C)C)ccc1N1CCOCC1,-1%,-21%,-7%,-2%,-22%,·,·,·,·,
Cc1ccc(C(=O)O/N=C(\N)c2ccccn2)c(Cl)c1,3%,-7%,-3%,-2%,-9%,·,·,·,·,TbPYK inh=16µM*;TbPYK orthogonal=13%
COc1cccc(CN2CCCC(CNC(=O)c3ccc(F)cc3)C2)c1OC (stereo unspecified),1%,-14%,11%,-4%,2%,·,·,·,·,
O=C(CCN1CCOCC1)c1ccc(Br)cc1,12µM*,-11%,4%,2%,22µM*,24*,?,?,?,
Oc1ccc(C(O)CNCCCCCCNCC(O)c2ccc(O)c(O)c2)cc1O (stereo unspecified),·,·,-26%,·,?,·,·,·,·,
O=[N+]([O-])c1ccc(/C=C2\CCC(C3=CCCC3)=C2N2CCOCC2)cc1,-19%,-10%,-6%,-2%,?,?,?,?,-2%,
O=C1NC(c2ccccn2)Nc2sc3c(c21)CCC3 (stereo unspecified),-25%,-18%,1%,-4%,-8%,·,·,·,·,
CCC(=O)N1CCc2cc(Br)cc(S(=O)(=O)CCC(=O)N3CCN(c4cccc(C(F)(F)F)c4)CC3)c21,·,?,-2%,·,-5%,·,·,·,·,
COc1ccc(-c2csc(NC(=O)Cc3ccccc3)n2)cc1OC,-7%,-4%,-12%,-5%,15%,·,·,·,·,
CCC1Oc2ccc(C)cc2N(CC(=O)N(Cc2ccc(C)o2)C2CCCC2)C1=O (stereo unspecified),?,-11%,-5%,-5%,?,·,·,·,·,TbPYK inh=16µM*;TbPYK orthogonal=16µM*
COc1cc(OC)cc(C(=O)N2CCC(c3ccncc3)CC2)c1,·,1%,2%,·,9%,·,·,·,·,
CCN(CC)c1ccc(NC(=O)c2ccccc2Br)cc1S(=O)(=O)Nc1ccccc1OC,1.5µM*,-16%,?,1%,22µM*,3*,2.8µM*,22%,23%,
CCN(CC)c1ccc(C=Nc2ccc(C)cc2)c(O)c1,-11%,-16%,-13%,-5%,-1%,·,·,·,·,
SMILES,PLK1 PBD block,USP1 inh,GCN5L2 inh,TSG101-PTAP inh,VDR inh,VDR inh confirm,VDR FP fluor,VDR bla reporter,VDR cytotox,others
Clc1nssc1=Nc1nncs1,2.4µM*,-23%,2.2µM*,-3%,5.6µM*,·,·,·,·,TbPYK inh=2µM*;TbPYK orthogonal=5µM*
O=C(O)C(Cc1ccccc1)N1C(=O)C=CC1=O (stereo unspecified),6.7µM*,-21%,·,·,·,·,·,·,·,TbPYK inh=18µM*;TbPYK orthogonal=32µM*
COC(=O)c1sc(=S)n(-c2cc(F)ccc2F)c1N,13µM*,-11%,-29%,-6%,79µM*,19*,?,28%,22%,
CCN(C(=O)CSc1nc2ccccc2n1CC(=O)Nc1cccc(C#N)c1)c1ccccc1,·,-27%,-7%,·,0%,·,·,·,·,
CCOC(=O)c1sc(=S)n(-c2cc(OC)ccc2OC)c1N,2.7µM*,-9%,-22%,-1%,20µM*,27*,3.5µM*,17%,-27%,
COC(=O)CSc1ncc2c(n1)-c1ccccc1N(Cc1cccc(F)c1)S2(=O)=O,·,?,-5%,·,-11%,·,·,·,·,
Cc1cc(C)cc(Nc2cc(=O)n(C3CCCCC3)c(=O)[nH]2)c1,0%,-3%,-14%,-1%,1%,·,·,·,·,
CCn1c(=O)c2cc(C(=O)NCc3cc(OC)ccc3OC)sc2c2ccccc21,·,-16%,-7%,·,-9%,·,·,·,·,
CC(C)(C)c1ccc(C(=O)CC(Sc2ccc(Cl)cc2)C(=O)O)cc1 (stereo unspecified),11µM*,?,-11%,2%,10µM*,11*,3.2µM*,-29%,?,

# Compound activity (PubChem BioAssay)
